Reference: PubChem BioAssay AID588413 (Sanford-Burnham Center for Chemical Genomics, 2011)
Among all 340,000 compounds or so, about 2,500 (0.74%) were called active.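 The calls were made as follows: active = inhibition above about 55% (limit read from the data); inactive = the rest.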 Shown is part of a subset that was picked to be rich in actives.

experiment: blockers of Gli reporter signaling – luciferase luminescence, Sufu-KO-LIGHT cells, uHTS, primary screen (AID 588413); details: Sufu-KO-LIGHT fibroblasts, at 5 µM, stronger effect = higher value;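 also: 0% = DMSO-treated cells and 100% = wells with medium but no cells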

SMILES | inhibition
CCNC(=S)NNC(=O)c1ccc2ncccc2c1 | -4.73% (inactive)
CC(=O)c1cc2c(cc1NC(=O)CN1CCCCCC1)OCO2 | -2.2% (inactive)
N#Cc1ccsc1NC(=O)CN1CCN(S(=O)(=O)c2cc(Cl)ccc2Cl)CC1 | 1.78% (inactive)
C=CCC1(CC=C)CCCN1C(=O)c1cc(COc2ccc(-n3cncn3)cc2)on1 | 77.8% (active)
O=C(Nc1ccc(S(=O)(=O)Nc2nccs2)cc1)c1cc(-c2ccncc2)nc2ccccc12 | 0.2% (inactive)
CC(=O)c1ccc(Oc2cc(C)nc(-n3nc(C)cc3C)n2)cc1 | 30.8% (inactive)
CCc1ccc(C(=O)C(C)OC(=O)CN2C(=O)NC3(CCCC3)C2=O)cc1 (stereo not given) | -24.9% (inactive)
CSc1ncccc1C(=O)Nc1nc2ccc(F)cc2s1 | 56.9% (active)
Cc1ccc(Cl)cc1-c1ccc(/C=N/n2cnnc2)o1 | 20.2% (inactive)
O=C1/C(=C\c2cccnc2)CN(Cc2ccccc2)C/C1=C\c1cccnc1 | 99.3% (active)
Cc1ccsc1C(=O)OCC(=O)c1cc(C)n(CC2CCCO2)c1C (stereo not given) | 72.1% (active)
S=C(Cc1ccc(Cl)cc1)N1CCOCC1 | 2.66% (inactive)
COc1ccc(OC(C)C(=O)Nc2cccnc2)cc1 (stereo not given) | -1.18% (inactive)
COc1ccc(/C(C)=N\NC(=O)c2ccc(-c3ccccc3)cc2)c(F)c1 | 2.32% (inactive)
C=CCOC(=O)C1=C[C@H](c2ccc(Br)cc2)C[C@H](OCCCCO)O1 | -1% (inactive)
COc1ccc(CC(=O)NCC(=O)N/N=C/c2cc(Br)ccc2OC)cc1 | -1.49% (inactive)
CC1CCCN(C(=O)CN2C(=O)c3ccccc3S2(=O)=O)C1 (stereo not given) | 6.76% (inactive)
COc1ccccc1/C=C/CN1CCC(CO)(Cc2ccccc2)CC1 | 65.4% (active)
CCS(=O)(=O)N1CCCC(C(=O)NCCCN(C)Cc2ccccc2)C1 (stereo not given) | 9.61% (inactive)
COCC(=O)Nc1ccc(Br)cc1 | -3.01% (inactive)
Cn1nccc1C(=O)NC1CCCc2c1cnn2-c1ccccc1F (stereo not given) | 77.6% (active)
CN(C)S(=O)(=O)c1ccc(Cl)c(NC(=O)COC(=O)CC(NC(N)=O)c2ccc(Cl)cc2)c1 (stereo not given) | -2.2% (inactive)
CCc1nnc(NC(=O)CCN(c2ccc(C)cc2)S(=O)(=O)c2ccccc2)s1 | -7.2% (inactive)
CC(=O)c1ccc(S(=O)(=O)NCCC(=O)N2CCN(c3ccccn3)CC2)cc1 | -5.24% (inactive)
COC[C@@H]1NS(=O)(=O)c2ccc(Br)cc2O[C@H]1c1ccccc1 | 15.6% (inactive)

SMILES | inhibition
CC(=O)c1cccc(CN2CCC(CO)(Cc3ccccc3)CC2)c1 | 30.4% (inactive)
Cc1ccc(NC(=O)c2ccc(CSc3ncnc4nc[nH]c34)cc2)c(C)c1 | -3.19% (inactive)
O=C(NCCC1CCCCN1S(=O)(=O)c1cccs1)C(=O)Nc1ccc(F)cc1F (stereo not given) | 15.3% (inactive)
CC(C)c1ccc(C2C(C#N)=C(N)Oc3c2oc(CO)cc3=O)cc1 (stereo not given) | -0.24% (inactive)
CCCCC(=O)N1CC2(C)CN(C(=O)CCCC)CC(C)(C1)C2=O | -15.8% (inactive)
Cn1c(=O)c2c(nc(NCc3ccccc3)n2CC(N)=O)n(C)c1=O | 0.59% (inactive)
CC(C)(C)c1ccc(Oc2ccc(N)cc2)cc1 | 76.2% (active)
CSc1nsc(SC)c1NC(=O)OC1CCCCC1 | 3.57% (inactive)
C=CC(=O)Nc1ccc(Nc2ccnc(Nc3ccc(N4CCN(C)CC4)cc3)n2)cc1 | 21.8% (inactive)
O=C(Cn1cc(C(=O)C2CC2)c2ccccc21)Nc1ccccc1Cl | 60.8% (active)
O=C1C=C(c2cc(C(F)(F)F)cc(C(F)(F)F)c2)C[C@@H](c2ccc3c(c2)OCO3)C1 | 6.64% (inactive)
CCC(=C/c1sc2ccc3ccccc3c2[n+]1C)/C=C1\Sc2ccc3ccccc3c2N1C | 64.2% (active)
CN(CC(=O)NC(=O)Nc1ccccc1F)Cc1ccccc1 | -0.74% (inactive)
CCN(CCO)C(=S)Nc1cc(C(=O)OC)ccc1C(=O)OC | 96.9% (active)
CCc1ccc2nc(N(CCCN(C)C)C(=O)c3ccc4c(c3)OCCO4)sc2c1 | 11.7% (inactive)
Cn1c(=O)n(C)c2cc(NS(=O)(=O)c3ccc(F)cc3)ccc21 | 0.54% (inactive)
CNC(=S)N1CCN(c2ccccn2)CC1 | 2.59% (inactive)
CC1(C)CC(=O)c2c(n(S(=O)(=O)c3ccccc3)c3ccc(NS(=O)(=O)c4ccccc4)cc23)C1 | 84.1% (active)
CCN1/C(=C/c2ccc3ccc(C)cc3[n+]2CC)Sc2ccccc21 | 79.4% (active)
Cc1cc(C)c(NC(=O)CSc2nc3ccncc3[nH]2)c(C)c1 | -7.29% (inactive)
Cc1ccc(C(=O)C(=S)N2CCOCC2)cc1 | -12.9% (inactive)
CCN(CC(=O)Nc1cc(Cl)ccc1C)C(=O)CSCc1ccccc1 | -4.34% (inactive)
CCCc1nnc(SCC(=O)Nc2ccc(C(=O)OCC)cc2)o1 | -7.14% (inactive)
CC(C)Oc1ccc(C(=O)NC(C)(C)CO)cc1 | -9.97% (inactive)
COc1ccc(C(=O)NCC(=O)N/N=C/c2cccnc2)cc1 | -0.02% (inactive)

SMILES | inhibition
NC(=O)C1(Nc2ccccc2Cl)CCCC1 | 4.9% (inactive)
CN(C)C(=O)COC(=O)c1cccc(S(=O)(=O)N2CC3(C)CC2CC(C)(C)C3)c1 (stereo not given) | 0.32% (inactive)
CCN1/C(=C\c2ccc3ccccc3[n+]2CC)Sc2cc(C)ccc21 | 90% (active)
CC(C)CC(=O)NC(=S)NNC(=O)c1cccc([N+](=O)[O-])c1 | -4.7% (inactive)
Cc1c(NC(=O)CSc2cccc3cccnc23)c(=O)n(-c2ccccc2)n1C | 8.55% (inactive)
COc1ccc(CCNC(=O)C(=O)NCC2OCCN2S(=O)(=O)c2cccs2)cc1OC (stereo not given) | 1.51% (inactive)
COc1cc(OC)nc(N/N=C(\c2ccccc2)c2ccncc2)n1 | 7.9% (inactive)
COc1ccccc1-c1nnc2n1N=C(c1ccc(OC(F)F)c(OCC3CC3)c1)CS2 | 23.1% (inactive)
Cc1ccccc1C1=N/C(=C/c2cccnc2)C(=O)O1 | -7.01% (inactive)
CN1CCN(NC(=O)Nc2ccc(Br)cc2)CC1 | -5.05% (inactive)
CCCCNc1nc2c(c(=O)[nH]c(=O)n2C)n1CCOc1ccccc1 | -15.8% (inactive)
Cc1cnc(NC(=O)c2ccccn2)s1 | -50.9% (inactive)
CCN(CC)S(=O)(=O)c1ccc(OC(C)C)c(N)c1 | -7.56% (inactive)
Cc1onc(C(=O)NCc2ccc(F)cc2)c1[N+](=O)[O-] | 3.05% (inactive)
CCN(CC)S(=O)(=O)c1ccc(N(C)Cc2cccc(OC)c2OC)nc1 | 1.8% (inactive)
Cc1nn(C)c(C)c1S(=O)(=O)N1CCC(CO)(Cc2ccc(Cl)cc2)CC1 | 8.21% (inactive)
CN(C)c1cc[n+](Cc2ccccc2)cc1 | 55.3% (active)
COc1ccc(C2C(C#N)=C(/N=C/N3CCOCC3)OC3=C2C(=O)CC(C)(C)C3)cc1OC (stereo not given) | 1.58% (inactive)
CCOc1ccc(-n2c(O)c(/C=N/c3ccnn3Cc3ccncc3)c3ccccc3c2=O)cc1 | 62.7% (active)
O=C(C1CCCO1)N1CCN(C(=S)NC2CC2)CC1 (stereo not given) | -11.3% (inactive)
CC(=O)Nc1ccc(Nc2c([N+](=O)[O-])cc(S(C)(=O)=O)cc2[N+](=O)[O-])cc1 | -0.18% (inactive)
O=S(=O)(Nc1ccc2nc(N3CCOCC3)sc2c1)c1ccccc1 | -64.9% (inactive)
Cc1ccc(O)c(NC(=S)NC(=O)COc2ccc(Br)cc2)c1 | -1.7% (inactive)
Cc1cccc(N2CC(C(=O)Nc3ccccc3N3CCCC3)CC2=O)c1C (stereo not given) | -3.8% (inactive)
COc1ccc(NC(=O)/C(N=Nc2cccc(S(=O)(=O)Nc3ccc(SC(F)F)cc3)c2)=C(\C)O)cc1 | -4.13% (inactive)

SMILES | inhibition
Cc1nnc(SCC(=O)Nc2cccc(N)c2)n1-c1ccccc1 | -28.9% (inactive)
CCOC(=O)c1ccc(NC(=O)Cc2cccs2)cc1 | -48% (inactive)
Cn1c(CCN2CCCC2)nc2cc(NS(=O)(=O)c3ccccc3)ccc21 | 12.8% (inactive)
CC(=O)N1CCCc2cc(S(=O)(=O)N3CCCC(C(=O)N4CCN(c5cccc(Cl)c5)CC4)C3)ccc21 (stereo not given) | 64.5% (active)
O=[N+]([O-])c1ccc(C=NN=Cc2ccc([N+](=O)[O-])cc2)cc1 | -0.85% (inactive)
O=C(O)CCCn1cc(NC(=O)COc2cccc(Cl)c2)cn1 | 62.4% (active)
COc1ccc(Nc2ncnc3ccc(Br)cc23)c(OC)c1 | 26.3% (inactive)
C=CCOC(=O)C1=C[C@@H](c2ccc3c(c2)OCO3)C[C@@H](OCCCCO)O1 | 98.8% (active)
O=C(COc1cccnc1[N+](=O)[O-])Nc1ccc(Cl)cc1F | -19.8% (inactive)
Cc1ccc(C)c(OCC(=O)NNC(=O)C2CCC2)c1 | 3% (inactive)
Cc1cc(C(=O)NCCc2ccc(Cl)cc2)n(-c2ccccc2)n1 | -16.3% (inactive)
COc1ccc2sc(-c3ccc(N(C)C)cc3)c(C#CCO)c2c1 | -3.68% (inactive)
O=c1ccc2c(-c3ccccc3S(=O)(=O)O)c3ccc(O)c(O)c3oc-2c1O | 9.16% (inactive)
O=C1NNC(c2ccccc2)=N/C1=C\c1ccc(Cl)cc1 | 5.34% (inactive)
CCCOc1ccc(Cc2c(O)nc(SC)[nH]c2=O)cc1C | -2.99% (inactive)
Nc1nc(SCC(=O)Nc2ccc(Cl)c([N+](=O)[O-])c2)n[nH]1 | -5.39% (inactive)
CCS(=O)(=O)Nc1ccc(C2=NN(S(=O)(=O)c3ccc(F)cc3)C(c3ccco3)C2)cc1 (stereo not given) | 1.29% (inactive)
Cc1c(C(=O)NCC(c2ccco2)N2CCCC2)oc2ccc(Cl)cc12 (stereo not given) | 16.9% (inactive)
CCOc1ccc(-n2c(O)c(/C=N/Nc3nc(C)cc(C)n3)c3ccccc3c2=O)cc1 | 61.7% (active)
N#C/C=C/N1CCN(Cc2ccc3c(c2)OCO3)CC1 | 1.76% (inactive)
Cc1ccc(CNC(=O)CCN2C(=O)[C@@H]3Cc4ccccc4CN3C2=O)cc1 | -9.51% (inactive)
CCCc1c(C(=O)Nc2ccc(F)cc2)cnn1-c1ccccc1 | -12.3% (inactive)
Oc1c(CN2CCCC2)cc(COCc2ccccc2)c2cccnc12 | 77.7% (active)
COc1cc(C(F)(F)F)nc2c(Br)c(C(C)(C)C)nn12 | 4.44% (inactive)
CCC1CCCCN1CCCNC(=O)Cn1nc(-c2ccccc2)ccc1=O (stereo not given) | 57% (active)
